# Several values for one entry are separate records, joined by “and”; a condition that tells them apart may be missing. Equal values may be shown once. Where a name gives a salt, the structure may show the parent alone.
# Tests used:
# Experiment in all cases: cell viability relative to vehicle control; higher = less cytotoxic
# Conditions in all cases: 10 µM
# K562 = tested on: K562
# Outline: (§1)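 CRISPR-edited mutant clones and isogenic wild-type clones from four leukaemia lines were screened against Selleck bioactive, kinase and epigenetic probe libraries, with identity-inconsistent compounds excluded. Each compound was acoustically dispensed at a single 10 µM dose into 384-well plates holding 2000 cells in 50 µL medium per well. After 48 h the supernatant was removed and CellTiter-Glo luminescence was read. Viability was expressed as percent of the on-plate vehicle control and analysed in Genedata Screener.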
# MARIMO = tested on: MARIMO
# Outline: as §1
# MOLM14 = tested on: MOLM14
# Outline: as §1
# OCI-AML2 = tested on: OCI-AML2
# Outline: as §1
SMILES,cell viability (K562; SRSF2 genotype: SRSF2 P95H/wt),cell viability (K562; SRSF2 genotype: SRSF2 wt/wt) [%],cell viability (MARIMO; SRSF2 genotype: SRSF2 P95H/wt) [%],cell viability (MARIMO; SRSF2 genotype: SRSF2 wt/wt) [%],cell viability (MOLM14; SRSF2 genotype: SRSF2 P95H/wt) [%],cell viability (MOLM14; SRSF2 genotype: SRSF2 wt/wt) [%],cell viability (OCI-AML2; SRSF2 genotype: P95H/wt) [%],cell viability (OCI-AML2; SRSF2 genotype: wt/wt) [%]
O=Cc1ccccc1 [Benzoic aldehyde],98.9% and 98%,95,86.4,91.5,93,92.4,85.4,88.3
C[C@H]1CCCC(=O)CCC/C=C/c2cc(O)cc(O)c2C(=O)O1 [Zearalenone],101% and 93.8%,99.5,82.7,88.8,79.2,99,88.7,97.7
C[C@H]1CC[C@@H]2N(C1)C[C@H]1[C@@H]3C[C@H]4[C@@H](CC(=O)[C@H]5C[C@@H](O)CC[C@@]54C)[C@@H]3CC[C@H]1[C@]2(C)O [Imperialine],112% and 97.8%,109,103,101,105,106,101,107
OC1CC2CCC(C1)N2 (configuration not stated) [Nortropine Hydrochloride],101% and 98.7%,101,102,107,97.2,102,105,94.8
CCC(C)C(=O)O[C@@H]1[C@@H](OC(C)=O)[C@]2(C)[C@H](C(C)=O)CC[C@@]23O[C@]32CC[C@H]3C[C@@H](O[C@H]4C[C@@H](OC)[C@H](O[C@@H]5O[C@H](C)[C@@H](O)[C@@H](OC)[C@H]5O)[C@@H](C)O4)CC[C@]3(C)[C@@H]12 (some centres not stated) [Tenacissoside H],89.8% and 95.2%,97.7,96.9,93.2,94.6,93.4,98.9,96.7
Cc1sc2c(c1C)C(c1ccc(Cl)cc1)=N[C@@H](CC(=O)Nc1ccc(O)cc1)c1nnc(C)n1-2,60.9% and 68.8%,71.9,27.3,35.8,18,14.1,17.7,32.3
CCOc1ccccc1-n1c(C(C)N2CCN(C(=O)COc3ccc(Cl)cc3)CC2)nc2ccccc2c1=O (configuration not stated) [Erastin],–,63,21.1,38.8,6.91,3.65,0.65,12.4
O=C(CC1NCCCC1O)Cn1cnc2cc(Br)c(Cl)cc2c1=O (configuration not stated) [Halofuginone],6.09% and 15.2%,11,8.89,3.03,0.77,0.52,0.78,5.46
O=c1[nH]c2ccc(Cl)cc2c(N[C@@H]2CN3CCC2CC3)c1-c1nc2ccccc2[nH]1,2.58% and 2.45%,0.48,0.55,0.36,0.07,-0.01,0.04,0.75
CN1CCC(c2c[nH]c3ccc(O)cc23)CC1,107% and 100%,102,101,104,103,102,91.8,105
N#C[C@H](O[C@@H]1O[C@H](CO[C@@H]2O[C@H](CO)[C@@H](O)[C@H](O)[C@H]2O)[C@@H](O)[C@H](O)[C@H]1O)c1ccccc1 [Amygdalin],104% and 107%,102,104,107,106,108,107,95.3
